# A number with no mark means an inactive call. Records with an inconclusive call do not appear. Where a call stands in place of a potency, no number is given. Activity calls are given as the source filed them. Unless noted, calls come from the whole dose curve; as a rule, active = well fitted curve in the direction sought with a large enough effect; inconclusive = small, poorly fitted or top-dose-only effect, or another doubt; inactive = no such curve, though single readings can be large; an effect the other way counts as inactive or inconclusive.
# Tests used:
# [1] = target: ATP-dependent 6-phosphofructokinase (Trypanosoma brucei brucei) (UniProt O15648); assay: qHTS Assay to Find Inhibitors of T. brucei phosphofructokinase: hit validation (AID 492961);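 note: luminescence reports ADP formed as PFK phosphorylates fructose-6-phosphate with ATP; series mostly up to about 51 µM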
# ATP-dependent 6-phosphofructokinase (Trypanosoma brucei brucei), sequence (O15648 whole entry, looked up): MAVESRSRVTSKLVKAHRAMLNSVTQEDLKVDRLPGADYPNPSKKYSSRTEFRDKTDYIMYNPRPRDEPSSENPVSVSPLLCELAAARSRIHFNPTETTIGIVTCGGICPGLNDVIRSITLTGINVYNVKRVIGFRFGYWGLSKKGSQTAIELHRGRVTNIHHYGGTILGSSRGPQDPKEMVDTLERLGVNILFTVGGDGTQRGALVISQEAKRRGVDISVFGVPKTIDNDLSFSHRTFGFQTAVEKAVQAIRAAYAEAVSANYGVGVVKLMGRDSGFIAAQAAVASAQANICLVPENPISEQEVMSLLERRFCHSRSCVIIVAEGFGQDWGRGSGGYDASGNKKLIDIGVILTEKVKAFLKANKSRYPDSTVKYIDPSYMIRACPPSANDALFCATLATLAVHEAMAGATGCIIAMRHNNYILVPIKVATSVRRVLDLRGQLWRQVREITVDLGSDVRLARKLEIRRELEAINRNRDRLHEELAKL
# Outline: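 Compounds titrated; %activity normalized to 0x and 1x enzyme controls, curve-fitted. Readout: ADP-Glo luminescence after 45 min room-temperature reaction of 1.25 nM PFK, 0.1 mM ATP, 0.5 mM F6P, pH 8.0.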
# [2] = target: Ubiquitin carboxyl-terminal hydrolase 1 (Homo sapiens) (UniProt O94782); assay: Inhibitors of USP1/UAF1: Pilot qHTS (AID 504865);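 note: rhodamine fluorescence freed from ubiquitin-rhodamine substrate followed over time; top concentration of the series differs between compounds; nearly all actives have a fitted effect of over 35% in size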
# Ubiquitin carboxyl-terminal hydrolase 1 (Homo sapiens), sequence (O94782 whole entry, looked up): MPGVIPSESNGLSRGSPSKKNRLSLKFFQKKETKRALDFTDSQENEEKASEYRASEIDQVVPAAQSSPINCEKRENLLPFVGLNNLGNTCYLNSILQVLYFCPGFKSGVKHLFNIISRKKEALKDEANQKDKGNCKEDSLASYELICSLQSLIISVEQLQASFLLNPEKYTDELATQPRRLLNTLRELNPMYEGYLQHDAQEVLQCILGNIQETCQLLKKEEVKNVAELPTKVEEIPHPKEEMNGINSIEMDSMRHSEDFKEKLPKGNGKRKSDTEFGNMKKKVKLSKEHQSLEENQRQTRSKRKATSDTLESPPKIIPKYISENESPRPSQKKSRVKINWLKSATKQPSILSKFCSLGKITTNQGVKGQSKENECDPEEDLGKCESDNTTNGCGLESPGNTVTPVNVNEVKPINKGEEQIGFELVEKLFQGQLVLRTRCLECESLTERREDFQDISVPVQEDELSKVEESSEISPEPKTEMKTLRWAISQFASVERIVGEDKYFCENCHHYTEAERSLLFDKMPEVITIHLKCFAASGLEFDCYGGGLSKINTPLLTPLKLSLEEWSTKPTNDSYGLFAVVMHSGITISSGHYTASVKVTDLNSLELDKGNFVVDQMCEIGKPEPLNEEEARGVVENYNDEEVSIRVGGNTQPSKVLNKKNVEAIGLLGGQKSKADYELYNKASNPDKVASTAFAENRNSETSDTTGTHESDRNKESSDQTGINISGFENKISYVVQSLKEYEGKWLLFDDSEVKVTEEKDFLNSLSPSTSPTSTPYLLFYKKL
# Outline: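 In 50mM HEPES pH 7.8 containing 0.5mM EDTA, 1mM TCEP, 0.1 mg/ml BSA and 0.01% Tween-20, 1nM USP1/UAF1 is exposed to compound for 15 min, then Ub-Rho (150nM final) is added and fluorescence is read over time.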
# [3] = Quantitative high throughput screen for delayed death inhibitors of the malarial parasite plastid, 96 hour incubation (AID 488745); note: series mostly up to about 29 µM; nearly all actives have a fitted effect of over 70% in size
# Source text: NIH Molecular Libraries Probe Production Network [MLPCN]
# (§1) NIH Chemical Genomics Center [NCGC]
# Assay Provider: David Fidock and Eric Ekland, Columbia University
# The goal of this screen is to discover new antimalarial compounds that act by inhibiting the development of the apicoplast in the malarial parasite Plasmodium falciparum. The biochemical processes that make this organelle essential for erythrocytic stage parasites are not well understood. However, antibiotics such as azithromycin and tetracycline, which target the apicoplast translational machinery, have a potent antimalarial effect.
# We have developed a cell-based assay that measures parasite growth based on the expression of an integrated copy of a firefly luciferase reporter. […] Growth inhibition is detected by a decrease in luciferase activity
# Four microliters of culture medium (RPMI 1640 with 0.5% w/v Albumax (GIBCO), 24 mM sodium bicarbonate and 10 ug/mL gentamycin) were dispensed by a Multi-drop Combi into white solid 1536-well plates (Grenier) and 23 nL compound was added by a pin tool. […] Two microliters of luciferase detection reagent was added and luminescence was detected by a ViewLux (PerkinElmer) reader
# [4] = Quantitative high throughput screen for delayed death inhibitors of the malarial parasite plastid, 48 hour incubation (AID 488752); note: nearly all actives have a fitted effect of over 65% in size
# Outline: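 Erythrocytes infected with firefly luciferase-expressing P. falciparum (2% hematocrit, 0.1% parasitemia) cultured with compound for 48 h at 37 C, 5% CO2, in RPMI 1640/0.5% Albumax. Growth inhibition read as loss of luminescence.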
# [5] = target: M-phase phosphoprotein 8 (Homo sapiens) (UniProt Q99549); assay: qHTS Validation Assay for Inhibitors for MPP8 Chromodomain Interactions with Methylated Histone Tails (AID 488949);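 note: 50 nM MPP8 with 50 nM peptide preformed then compounds added for 30 min; AlphaScreen signal from MPP8 chromodomain bound to biotinylated H3K9me3 peptide; top concentration of the series differs between compounds; nearly all actives have a fitted effect of over 55% in size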
# M-phase phosphoprotein 8 (Homo sapiens), sequence (Q99549 whole entry, looked up): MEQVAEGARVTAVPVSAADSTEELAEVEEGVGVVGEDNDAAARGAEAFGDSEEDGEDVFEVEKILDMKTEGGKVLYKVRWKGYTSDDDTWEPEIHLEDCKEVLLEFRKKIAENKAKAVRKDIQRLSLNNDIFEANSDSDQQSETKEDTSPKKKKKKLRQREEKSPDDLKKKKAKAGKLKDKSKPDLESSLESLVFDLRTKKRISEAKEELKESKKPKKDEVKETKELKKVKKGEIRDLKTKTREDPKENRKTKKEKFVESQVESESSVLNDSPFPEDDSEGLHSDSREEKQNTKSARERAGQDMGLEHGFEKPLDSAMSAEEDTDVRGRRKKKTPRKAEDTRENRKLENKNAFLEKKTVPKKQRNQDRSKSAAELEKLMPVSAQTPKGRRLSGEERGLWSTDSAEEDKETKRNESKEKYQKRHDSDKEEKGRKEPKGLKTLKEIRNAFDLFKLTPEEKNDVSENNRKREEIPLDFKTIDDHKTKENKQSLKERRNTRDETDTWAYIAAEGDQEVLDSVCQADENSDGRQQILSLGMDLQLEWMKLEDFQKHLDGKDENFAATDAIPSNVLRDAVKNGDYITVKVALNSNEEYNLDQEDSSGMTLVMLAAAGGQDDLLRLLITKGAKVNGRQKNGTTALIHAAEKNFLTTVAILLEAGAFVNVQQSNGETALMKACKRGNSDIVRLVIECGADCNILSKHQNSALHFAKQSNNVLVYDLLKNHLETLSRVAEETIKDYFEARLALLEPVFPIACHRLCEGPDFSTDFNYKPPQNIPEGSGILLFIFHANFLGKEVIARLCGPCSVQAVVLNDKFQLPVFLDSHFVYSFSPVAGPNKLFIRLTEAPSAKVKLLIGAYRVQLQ
# Outline: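 50 nM MPP8 + 50 nM b-H3K9me3 peptide, PBS pH 7.4/0.01% Tween-20, 30 min RT; + cpd 30 min RT; + AlphaScreen donor/Ni-chelate acceptor beads 10 ug/mL final, 30 min dark; luminescence read.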
# [6] = target: Transient receptor potential cation channel subfamily V member 1 (Homo sapiens) (UniProt Q8NER1); assay: HTS Assay for Compounds that Act as Enhancers of the Vanilloid Receptor 1 (AID 488979)
# Transient receptor potential cation channel subfamily V member 1 (Homo sapiens), sequence (Q8NER1 whole entry, looked up): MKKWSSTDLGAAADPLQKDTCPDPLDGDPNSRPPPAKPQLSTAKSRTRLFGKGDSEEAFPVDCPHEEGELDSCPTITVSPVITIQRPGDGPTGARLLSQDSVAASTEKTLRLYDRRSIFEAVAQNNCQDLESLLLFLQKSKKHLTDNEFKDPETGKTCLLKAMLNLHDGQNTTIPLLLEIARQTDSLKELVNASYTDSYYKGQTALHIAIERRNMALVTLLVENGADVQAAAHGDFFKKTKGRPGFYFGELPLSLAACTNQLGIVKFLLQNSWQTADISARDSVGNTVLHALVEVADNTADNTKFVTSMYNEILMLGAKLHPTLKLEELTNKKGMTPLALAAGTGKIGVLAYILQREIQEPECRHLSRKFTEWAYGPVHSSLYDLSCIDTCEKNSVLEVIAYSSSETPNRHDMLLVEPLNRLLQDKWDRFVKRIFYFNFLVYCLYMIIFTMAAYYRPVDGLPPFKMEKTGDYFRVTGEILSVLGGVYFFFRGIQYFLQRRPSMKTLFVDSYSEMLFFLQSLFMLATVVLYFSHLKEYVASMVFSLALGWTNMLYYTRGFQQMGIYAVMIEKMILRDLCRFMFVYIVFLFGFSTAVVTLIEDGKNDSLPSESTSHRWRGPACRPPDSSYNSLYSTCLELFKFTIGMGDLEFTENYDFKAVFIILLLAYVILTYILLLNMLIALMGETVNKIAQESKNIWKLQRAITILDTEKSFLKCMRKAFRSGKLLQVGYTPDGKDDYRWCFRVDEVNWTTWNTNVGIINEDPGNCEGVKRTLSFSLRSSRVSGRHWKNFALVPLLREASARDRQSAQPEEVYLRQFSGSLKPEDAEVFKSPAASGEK
# Outline: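 TRPV1 cells loaded with Fluo-8 calcium dye; compound added and Ca2+ signal (ex 480/em 520 nm) followed 3 min, then capsaicin at EC20 added and read 2 more min to detect enhancement.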
# [7] = target: Thyrotropin receptor (Homo sapiens) (UniProt P16473); assay: qHTS Assay for Antagonists of the Thyroid Stimulating Hormone Receptor (AID 488980); note: series mostly up to about 58 µM
# Thyrotropin receptor (Homo sapiens), sequence (P16473 whole entry, looked up): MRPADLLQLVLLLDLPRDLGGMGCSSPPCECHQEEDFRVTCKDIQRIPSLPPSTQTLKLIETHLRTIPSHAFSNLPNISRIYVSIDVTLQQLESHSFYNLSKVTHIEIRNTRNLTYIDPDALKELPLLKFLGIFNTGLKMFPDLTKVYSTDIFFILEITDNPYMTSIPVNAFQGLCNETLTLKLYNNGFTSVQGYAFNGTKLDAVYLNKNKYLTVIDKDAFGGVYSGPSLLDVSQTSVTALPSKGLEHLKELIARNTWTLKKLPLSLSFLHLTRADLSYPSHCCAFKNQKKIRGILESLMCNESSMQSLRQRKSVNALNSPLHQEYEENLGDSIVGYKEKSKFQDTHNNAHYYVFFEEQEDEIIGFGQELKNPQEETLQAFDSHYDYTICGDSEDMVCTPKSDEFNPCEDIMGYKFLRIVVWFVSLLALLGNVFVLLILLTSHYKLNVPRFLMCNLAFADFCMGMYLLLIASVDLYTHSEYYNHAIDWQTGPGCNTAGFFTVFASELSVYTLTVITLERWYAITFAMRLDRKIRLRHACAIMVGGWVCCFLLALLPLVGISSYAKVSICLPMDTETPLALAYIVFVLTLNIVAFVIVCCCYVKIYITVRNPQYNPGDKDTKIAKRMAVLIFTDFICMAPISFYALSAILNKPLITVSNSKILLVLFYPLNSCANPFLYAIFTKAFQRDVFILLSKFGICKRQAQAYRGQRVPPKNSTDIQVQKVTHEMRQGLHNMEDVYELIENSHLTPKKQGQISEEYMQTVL
# Outline: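 Readout is cAMP by HTRF competition between cellular cAMP and cAMP-d2 for a cryptate-labelled antibody. Antagonism was assessed in TSHR-transfected HEK293 cells stimulated with 4 nM TSH (EC80, final) in the presence of RO 20-1724.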
# [8] = target: Thyrotropin-releasing hormone receptor (Homo sapiens) (UniProt P34981); assay: qHTS for Small Molecule Agonists and Allosteric Enhancers of Human TRH Receptor: Validation Screen for Agonists (AID 493127;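 active = calcium activation more than 3 SD above the typical response in the agonist read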;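 note: intracellular calcium rise by fluo-8 fluorescence before TRH EC20 addition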); conditions: TRH receptor agonist cell assay; at 2 µM; hits give high values
# Thyrotropin-releasing hormone receptor (Homo sapiens), sequence (P34981 whole entry, looked up): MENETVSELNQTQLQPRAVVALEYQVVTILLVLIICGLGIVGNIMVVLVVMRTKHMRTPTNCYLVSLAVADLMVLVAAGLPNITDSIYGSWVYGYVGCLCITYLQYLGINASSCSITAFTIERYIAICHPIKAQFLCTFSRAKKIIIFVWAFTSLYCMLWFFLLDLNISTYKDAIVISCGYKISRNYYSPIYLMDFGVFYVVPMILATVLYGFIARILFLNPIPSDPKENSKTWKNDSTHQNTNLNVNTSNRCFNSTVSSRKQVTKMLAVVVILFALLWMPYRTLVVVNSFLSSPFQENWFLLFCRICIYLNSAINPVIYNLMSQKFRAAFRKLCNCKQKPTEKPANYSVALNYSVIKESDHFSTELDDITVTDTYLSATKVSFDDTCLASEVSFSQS
# Source text: as §1
# NIH Molecular Libraries Probe Centers Network [MLPCN]
# Assay Submitter (PI): Marvin Gershengorn
# This project aims to identify small drug-like molecules that activate (agonists) the thyrotropin releasing hormone (TRH) receptor (TRHR) or enhance its TRH-stimulated activity (allosteric enhancers). TRHR, a drug-accessible cell surface receptor expressed in specific brain regions, and its ligand TRH have been implicated in several central nervous system disorders, including depression and anxiety. […]
# For the HTS assay freshly prepared cells are plated at a density of 2000/well in 3 ul of complete DMEM medium containing 10% serum in 1536-well plates and cultured over night at 37 C in a humidified incubator with 5% CO2. […] For the assay, assay plates were loaded into the FDSS kinetic plate reader. […] The plate is measured for kinetically at 1 cycle/sec for 180 seconds and is considered to be the agonist portion of the assay (eg, compounds which activate a positive calcium response during this portion are flagged as potential agonists). Following the 180 second read, 1 ul of either an EC20 (positive modulation assay) is delivered by an onboard pipette head. […]
# [9] = target: Galactokinase (Homo sapiens) (UniProt P51570); assay: qHTS Validation Assay for Inhibitors of Human Galactokinase (GALK) (AID 493189)
# Galactokinase (Homo sapiens), sequence (P51570 whole entry, looked up): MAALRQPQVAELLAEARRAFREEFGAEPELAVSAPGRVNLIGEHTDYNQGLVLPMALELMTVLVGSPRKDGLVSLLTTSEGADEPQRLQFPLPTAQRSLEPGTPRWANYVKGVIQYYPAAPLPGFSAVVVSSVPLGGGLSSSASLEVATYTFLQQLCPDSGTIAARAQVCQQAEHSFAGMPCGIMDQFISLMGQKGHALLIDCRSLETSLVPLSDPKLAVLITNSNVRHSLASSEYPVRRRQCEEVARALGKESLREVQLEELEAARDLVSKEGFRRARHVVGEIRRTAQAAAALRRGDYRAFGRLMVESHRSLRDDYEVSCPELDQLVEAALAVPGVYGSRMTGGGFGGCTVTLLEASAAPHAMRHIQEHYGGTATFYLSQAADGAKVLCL
# Outline: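 5 nM GALK / 100 uM galactose / 35 uM ATP, 20 mM HEPES pH8.0, 5 mM MgCl2, 60 mM NaCl, 1 mM DTT, 0.01% BSA (final). RT 1 h; Kinase-Glo Plus luminescence.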
# [10] = Validation screen for small molecules that induce DNA re-replication in SW480 colon adenocarcinoma cells (AID 504364)
# Outline: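 SW480 cells (250/well) exposed 48 h at 37 C, 5% CO2, then Hoechst-stained 40 min. Nuclear DNA content imaged by fluorescence scanning (405 nm excitation, 500-530 nm emission); re-replication scored as increased nuclei with elevated intensity.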
smiles,measurement,setting,value
Cc1c(NC(=O)c2cccnc2)c(=O)n(-c2ccccc2)n1C,outcome,[1],inactive
CCN(CC)C(=O)c1cccc(C)c1,outcome,[1],inactive
same,Potency,[2],inactive
CC(C)C[C@@H](N)C(=O)O,outcome,[1],inactive
same,Potency,[2],inactive
CC(CSC(=O)c1ccccc1)C(=O)N1C[C@@H](Sc2ccccc2)C[C@H]1C(=O)O (stereo partly drawn),outcome,[1],inactive
same,Potency,[2],inactive
NS(=O)(=O)c1ccc(NC(=O)CCC(=O)O)cc1,outcome,[1],inactive
same,Potency,[2],inactive
CCCOC(=O)c1ccc(N)cc1,outcome,[1],inactive
same,Potency,[2],inactive
CCN(CC)CC1CCCCN1CC(=O)N1c2ccccc2C(=O)Nc2cccnc21 (stereo not drawn),outcome,[1],inactive
same,Potency,[2],inactive
CN(C/C=C/C#CC(C)(C)C)Cc1cccc2ccccc12,outcome,[1],inactive
O=C(/C=C/c1ccccc1)OCc1ccccc1,outcome,[1],inactive
Cc1onc(-c2ccccc2)c1-c1ccc(S(N)(=O)=O)cc1,outcome,[1],inactive
same,Potency,[2],inactive
CN1C[C@@H]2C[C@H]1CN2c1cc2c(cc1F)c(=O)c(C(=O)O)cn2C1CC1,outcome,[1],inactive
same,Potency,[2],inactive
CC(C)CCOC(=O)c1ccc(N(C)C)cc1,outcome,[1],inactive
CC(=O)SC[C@@H](Cc1ccccc1)C(=O)NCC(=O)OCc1ccccc1,outcome,[1],inactive
CCOC(=O)[C@H](CCc1ccccc1)N[C@@H](C)C(=O)N1CCC[C@H]1C(=O)O,outcome,[1],inactive
same,Potency,[2],inactive
CCCCCCCCCCC(CO)CCCCCCCC (stereo not drawn),outcome,[1],inactive
C=CCNC(N)=S,outcome,[1],inactive
same,Potency,[2],inactive
CN1C(C)(C)CCCC1(C)C,outcome,[3],inactive
same,outcome,[4],inactive
same,outcome,[5],inactive
same,outcome,[6],inactive
same,outcome,[7],inactive
same,activation,[8],0.688%
same,outcome,[9],inactive
same,outcome,[10],inactive
same,Potency,[2],inactive
CN1CCCN=C1COC(=O)C(O)(c1ccccc1)C1CCCCC1 (stereo not drawn),outcome,[1],inactive
same,Potency,[2],inactive
O=S1(=O)OC(c2ccc(O)cc2)(c2ccc(O)cc2)c2ccccc21,outcome,[1],inactive
NCC1CCC(C(=O)Oc2ccc(CCC(=O)O)cc2)CC1 (stereo not drawn),outcome,[1],inactive
same,Potency,[2],inactive
O=c1[nH]cnc2nc[nH]c12,outcome,[1],inactive
same,Potency,[2],inactive
CCCCCCCC(=O)OCC(O)CO (stereo not drawn),outcome,[1],inactive
same,Potency,[2],inactive
O=C1c2cccc(O)c2C(=O)c2c(O)cccc21,outcome,[1],inactive
same,Potency,[2],inactive
Cc1[nH]c(C)c(Cl)c(=O)c1Cl,outcome,[1],inactive
same,Potency,[2],inactive
O=C(O)CCC(=O)O,outcome,[1],inactive
same,Potency,[2],inactive
NNc1nnc(NN)c2ccccc12,outcome,[1],inactive
same,Potency,[2],inactive
Nc1ncnc(Nc2ccccc2)n1,outcome,[1],inactive
same,Potency,[2],inactive
COc1ccc(NS(=O)(=O)c2ccc(N)cc2)nn1,outcome,[1],inactive
same,Potency,[2],inactive
COc1ccc(C(=O)NCc2ccc(OCCN(C)C)cc2)cc1OC,outcome,[1],inactive
same,Potency,[2],inactive
COc1ccc(C(=O)N2CCN(CC(=O)N3CCOCC3)CC2)cc1,outcome,[1],inactive
same,Potency,[2],inactive
C[C@H]1COc2c(C3(N)CC3)c(F)cc3c(=O)c(C(=O)O)cn1c23,outcome,[1],inactive
same,Potency,[2],inactive
CN(C(=O)c1c(O)c2ccccc2n(C)c1=O)c1ccccc1,outcome,[1],inactive
same,Potency,[2],inactive
NNC(=O)CP(=O)(c1ccccc1)c1ccccc1,outcome,[1],inactive
same,Potency,[2],inactive
CC(N)CCCC(C)(C)O (stereo not drawn),outcome,[1],inactive
same,Potency,[2],inactive
COc1ccccc1OC(=O)Oc1ccccc1OC,outcome,[1],inactive
O=C1c2ccccc2S(=O)(=O)N1CCCCN1CCN(c2ncccn2)CC1,outcome,[1],inactive
same,Potency,[2],inactive
CN/C(=C\[N+](=O)[O-])NCCSCc1csc(CN(C)C)n1,outcome,[1],inactive
same,Potency,[2],inactive
O=C(O)c1cc(=O)c2ccccc2o1,outcome,[1],inactive
same,Potency,[2],inactive
COc1ccc(Cc2cnc(N)nc2N)cc1OC,outcome,[1],inactive
same,Potency,[2],inactive
CCN(CC)CCOC(=O)C(c1ccccc1)c1ccccc1,outcome,[1],inactive
same,Potency,[2],inactive
Nc1ccncc1N,outcome,[1],inactive
same,Potency,[2],inactive
CC(=O)OC[C@H]1O[C@@](COC(C)=O)(O[C@H]2O[C@H](COC(C)=O)[C@@H](OC(C)=O)[C@H](OC(C)=O)[C@H]2OC(C)=O)[C@@H](OC(C)=O)[C@@H]1OC(C)=O,outcome,[1],inactive
same,Potency,[2],inactive
CCOc1cc(NC(C)=O)ccc1C(=O)OC,outcome,[1],inactive
same,Potency,[2],inactive
CC(=O)Oc1cccc(O)c1,outcome,[1],inactive
same,Potency,[2],inactive
C[C@@H](N)C(=O)O,outcome,[1],inactive
same,Potency,[2],inactive
CCCCCCCCCCOc1cc2c(=O)c(C(=O)OCC)c[nH]c2cc1OCC,outcome,[1],inactive
same,Potency,[2],inactive
CNCc1ccccc1,outcome,[1],inactive
same,Potency,[2],inactive
COc1cc(C(=O)NCCCCCC(=O)O)cc(OC)c1OC,outcome,[1],inactive
same,Potency,[2],inactive
CC(=O)N[C@@H](Cc1ccc(O)cc1)C(=O)O,outcome,[1],inactive
same,Potency,[2],inactive
Nc1c2c(nc3c1CCC3)CCCC2,outcome,[1],inactive
same,Potency,[2],inactive
COc1ccccc1Oc1c(NS(=O)(=O)c2ccc(C(C)(C)C)cc2)nc(-c2ncccn2)nc1OCCO,outcome,[1],inactive
same,Potency,[2],inactive
FC(F)(F)C(Cl)Br (stereo not drawn),outcome,[1],inactive
same,Potency,[2],inactive
COC(=O)c1cccnc1,outcome,[1],inactive
same,Potency,[2],inactive
Cc1c(NC(C)C)c(=O)n(-c2ccccc2)n1C,outcome,[1],inactive
same,Potency,[2],inactive
CCCC(O)C(CC)CO (stereo not drawn),outcome,[1],inactive
same,Potency,[2],inactive
Cc1ccccc1N=Nc1ccc(N=Nc2c(O)ccc3ccccc23)c(C)c1,outcome,[1],inactive
same,Potency,[2],inactive
Cc1cccc(C)c1NC(=O)CC12CCCN1CCC2,outcome,[1],inactive
same,Potency,[2],inactive
